Bioassay records as filed in PubChem.
NALP3 yeast inh: NALP3 inflammasome inhibitors in reconstituted yeast, primary screen, luminescence, uHTS. 330,000 tested, 0.39% active. Yeast reconstituted NLRP3/ASC/caspase-1, beta-gal luminescence, 24 h. inhibition, % at 10 µM. AID 2825, 2010;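 active = inhibition of 50% or more; inactive = inhibition below 50%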
TIM10 inh: growth inhibitors of isogenic TIM10 control yeast, primary screen, counter-screen for tim10-1 yeast inhibitor project, luminescence, uHTS. S. cerevisiae TIM10 strain growth, BacTiter-Glo luminescence, 24 h. AID 463195, 2010. inhibition, % at 10 µM. 330,000 tested, 1.4% active;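 active = inhibition of 40% or more at the single tested concentration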;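 note: wild-type TIM10 isogenic control strain grown at permissive 25 °C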
tim10-1 inh: growth inhibitors of tim10-1 mutant yeast, primary screen, luminescence, uHTS; 330,000 tested, 2.2% active; inhibition, % at 20 µM; S. cerevisiae tim10-1 ts strain growth, BacTiter-Glo, 24 h;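 active = inhibition of at least 40%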;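 note: mutant grown at 25 °C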
V-ATPase pH: regulators of yeast V-ATPase proton pumping, primary screen, pHLuorin cytosolic pH fluorescence. S. cerevisiae. 350,000 tested, 0.37% active. response, % at 10 µM; in the data active = response mostly above about 7.3%, no sharp cut-off; inactive = mostly below about 5.4%; note: actives read high
tim23-1 inh: growth inhibitors of tim23-1 mutant yeast, primary screen, luminescence, uHTS; S. cerevisiae tim23-1 growth, BacTiter-Glo luminescence, 24 h; 330,000 tested, 1.3% active; inhibition, % at 20 µM;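 active = growth inhibition of the mutant yeast at or above 50%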;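 note: temperature-sensitive mutant grown at 25 °C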
NALP1 inh: NALP1 inflammasome inhibitors in reconstituted yeast, colorimetric, S. cerevisiae, triplicate retest | 280,000 tested, 0.61% active | inhibition, % at 10 µM | S. cerevisiae NALP1/ASC/caspase-1 growth, X-gal OD620, 72 h; in the data active = inhibition mostly above about 24%, no sharp cut-off; inactive = mostly below about 32%
tim10-1 confirm: growth inhibitors of tim10-1 mutant yeast, confirmation, single concentration, luminescence, S. cerevisiae; inhibition, % at 20 µM; S. cerevisiae tim10-1 ts strain growth, BacTiter-Glo, 24 h; 7,400 tested, 56% active; AID 463213, 2010; shares compounds with tim10-1 inh;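 active = inhibition of yeast growth at or above a set limit in either of two repeat tests at 20 µM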;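 note: tim10-1 mutant grown at permissive 25 °C to find synthetic lethal compounds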
Large screens that a line does not name were inactive (follow-up assays come after a bar, where shown). The list is not random: actives were taken first. Their share in the collection is about 4.2%.

CCOC(=O)c1sc(NC(=O)C2CC2)cc1C	tim10-1 inh 54 | tim10-1 confirm inactive
CC1(C)CC(=O)C2=C(C1)OC(N)=C(C#N)C2C#Cc1ccccc1 (configuration not stated)	none
CCN=C1S/C(=C/c2ccc(-c3ccc(F)cc3)o2)C(=O)N1CC	tim10-1 inh 45 | tim10-1 confirm 29
O=C1NCCc2c1[nH]c1c(Cl)ccc(Cl)c21	tim10-1 inh 42 | tim10-1 confirm 36
CCOc1cc(/C=C2\N=C(SC)SC2=O)cc([N+](=O)[O-])c1OC(C)=O	tim10-1 inh 42 | tim10-1 confirm inactive
CCOC(=O)n1c(=O)n(Cc2ccc(Cl)cc2Cl)c2ccccc21	none
CC(Oc1ccc2c(-c3ccccc3)cc(=O)oc2c1)C(=O)N1CCC[C@@H]1C(N)=O (some centres not stated)	none
Cc1ccccc1-n1nnnc1SCC(=O)c1c(N)n(C2CC2)c(=O)[nH]c1=O	none (no result: NALP1 inh)
Cc1ccc(CNc2oc(-c3ccco3)nc2C#N)cc1	none
C=CCNC(=O)/C(C#N)=C/c1cn(-c2ccccc2)nc1-c1ccc(OC)c([N+](=O)[O-])c1	none (no result: NALP3 yeast inh, TIM10 inh, tim10-1 inh, tim23-1 inh)
COc1ccc(OCC(=O)Nc2ccc(S(=O)(=O)N3CCOCC3)cc2)cc1	tim10-1 inh 47.8 | tim10-1 confirm 32.1
COc1ccc(C)cc1NC(=O)c1nn(C)cc1Br	none
Cn1cc(Cl)c(C(=O)Nc2nc3ccccc3s2)n1	tim10-1 inh 44 | tim10-1 confirm inactive
Cc1cc(F)ccc1S(=O)(=O)Nc1nc2ccccc2nc1Cl	none
O=S(=O)(c1ccc(N2CCC(c3ccc(Cl)cc3)=N2)cc1)N(CCO)CCO	tim10-1 inh 55 | tim10-1 confirm 48
O=C(ON=C1CCN(S(=O)(=O)c2ccccc2)CC1)c1ccccc1	tim10-1 inh 58 | tim10-1 confirm 56
O=[N+]([O-])c1ccc(Cn2cc(-c3cccc(C(F)(F)F)c3)nn2)cc1	tim10-1 inh 47 | tim10-1 confirm 32
O=C(Cc1ccccc1)NNC(=S)NC(=O)c1cccs1	none
COc1ccc2[nH]cc(CCNC(=O)COc3cc(C)cc4oc(=O)cc(C)c34)c2c1	none
O=C(NCCc1ccccc1)c1ccc([N+](=O)[O-])cc1	none
CCCN(CCC)S(=O)(=O)c1ccc(NC(=O)COc2ccccc2)cc1	tim10-1 inh 52.4 | tim10-1 confirm 37.5
COc1cccc(NCc2ccc([N+](=O)[O-])s2)c1	tim10-1 inh 41 | tim10-1 confirm inactive
Cc1cccc(Sc2ccc([N+](=O)[O-])cc2[N+](=O)[O-])n1	tim10-1 inh 44 | tim10-1 confirm inactive
COC(=O)c1c(C)nc2ccccc2c1C(=O)O	none
CN(C)c1ccc(N=Cc2nc(-c3ccccc3)oc2OC(=O)c2ccccc2)cc1	none
Cc1ccc(C(=O)O/N=C(\N)c2ccccn2)cc1	none
N#Cc1cc(C(=O)c2ccccc2OCC(=O)Nc2ccccc2Cl)cn(C2CCCCC2)c1=O	tim10-1 inh 43 | tim10-1 confirm inactive
Cc1ccc(C(=O)NC(=C(Cl)Cl)S(=O)(=O)c2ccc(C)cc2)cc1	none
CCc1ccc(C(=O)COC(=O)c2ccccc2OC)cc1	none
Cc1ccc([N+](=O)[O-])cc1NC(=O)CN(C(=O)c1ccccc1Cl)C1CCCCC1	tim10-1 inh 40 | tim10-1 confirm inactive
S=c1[nH]nc(-c2cccnc2)n1C1CCCCC1	none
O=[N+]([O-])c1ccccc1C(=Nc1ccccc1)c1c(O)cc(O)cc1O	none (no result: NALP3 yeast inh, TIM10 inh, tim10-1 inh, tim23-1 inh, NALP1 inh)
COc1ccccc1N1CCN(C(=O)CCCN2C(=O)c3cccc4cccc(c34)C2=O)CC1	tim10-1 inh 45 | tim10-1 confirm inactive
O=C(NCCCN1CCOCC1)c1cccc(S(=O)(=O)N2CCc3ccccc32)c1	none (no result: NALP3 yeast inh, TIM10 inh, tim10-1 inh, tim23-1 inh, NALP1 inh)
O=C(Nc1cccc(S(=O)(=O)N2CCCC2)c1)c1ccc(Cl)nc1	none (no result: NALP1 inh)
COC(=O)C(C)NC(=O)c1cn(-c2ccccc2OC)c(=O)c2ccccc12 (configuration not stated)	none
O=C(Nc1ccc(Cl)cc1)C1CCCN(c2ncnc3c2nc2n3CCCCC2)C1 (configuration not stated)	tim10-1 inh 53 | tim10-1 confirm inactive
Cc1cccc(C)c1NC(=O)c1nc(S(=O)(=O)Cc2ccccc2)ncc1Cl	none
Cc1ccc(-n2nnnc2CNC(=O)c2ccc([N+](=O)[O-])o2)cc1C	tim10-1 inh 43 (no result: NALP1 inh) | tim10-1 confirm 31
COC(=O)c1sc(-c2ccc(Cl)cc2)cc1N	none
O=C(N/N=C/C1CC2CCC1C2)c1c[nH]c2ccccc12 (configuration not stated)	none
CCc1cccc(CC)c1NC(=O)COC(=O)c1ccccc1-c1nc2ccccc2s1	tim10-1 inh 44 (no result: NALP1 inh) | tim10-1 confirm inactive
O=C(NC(=S)Nc1nc2ccc(F)cc2s1)c1ccco1	none
Cc1ccc(S(=O)(=O)Nc2c(C)ccc3nsnc23)cc1	tim10-1 inh 42 | tim10-1 confirm inactive
Cc1[nH]c2ccccc2c1/C=N/NC(=S)NC(C)C	none
Cc1ccc2cc(CN(CCN(C)C)C(=S)Nc3ccccc3)c(=O)[nH]c2c1C	tim10-1 inh 40.2 | tim10-1 confirm inactive
COc1ccc(CC(=O)N/N=C/c2ccc(Cl)s2)cc1OC	tim10-1 inh 49.5 | tim10-1 confirm inactive
O=C(c1ccc(Sc2cccc(Cl)c2)c([N+](=O)[O-])c1)N1CCN(c2ccccn2)CC1	tim10-1 inh 41 | tim10-1 confirm inactive
Cc1cccc(N=C2NC(=O)/C(=C\c3cccs3)S2)c1	none
